The list is not random: actives were taken first. Their share in the collection is about 4.2%.
hcDAF-12 act – H. contortus DAF-12 activation, primary screen. 370,000 compounds, 1.4% hits. HEK293 hcDAF-12 lit1-tk-luc reporter, luminescence; 0% DMSO, 100% Δ7-dafachronic acid. activation, % at 6.8 µM;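 active = activation above the mean of all tested compounds plus 3 SD, cut at about 5.5% in these data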;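 also: 100% = response to 3 µM Δ7-dafachronic acid high control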
Wnt act – activators of Wnt/beta-catenin signaling; activation, % at 9.35 µM; Wnt/beta-catenin reporter cell assay, activator, plate reader; 300,000 compounds, 1.2% hits; in the data active = activation above about 30%, passing the limit was not always enough;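 also: 0% = neutral control wells and 100% = positive control wells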
hgDAF-12 ag – activates the H. glycines DAF-12 receptor ligand-binding domain. HEK293 GAL4-hgDAF12 UAS-luciferase reporter, agonist luminescence; normalized to butyrate control. activation, % at 6.8 µM. AID 687014. 370,000 compounds, 1.8% hits;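 active = activation above a cutoff set at the mean of all screened compounds plus 3 SD, cut at about 10% in these data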;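 also: 0% = DMSO wells and 100% = sodium butyrate wells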
esBAF inh – SWI/SNF esBAF complex inhibition; 350,000 compounds, 2% hits; reporter increase, % at 12.5 µM; mouse ES cells, Bmi1-luciferase knock-in reporter, 24 h; 100% = twice the neutral-well signal; in the data active = activation above about 40%;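 also: 0% = median of the plate's neutral control wells and 100% = double that signal; a rise in the Bmi1 reporter signal indicates esBAF inhibition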
ssDAF-12 act – activates DAF-12 receptor from parasite S. stercoralis; HEK293 ssDAF-12/GRIP1 lit1-tk-luc reporter, luminescence; % of 3 µM dafachronic acid response; activation, % at 6.8 µM; 370,000 compounds, 1% hits;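 active = activation above the mean over all tested compounds plus 3 SD, cut at about 0.9% in these data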;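 also: 0% = DMSO-only wells and 100% = 3 µM delta7-dafachronic acid wells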
DAX1 inh – inhibitors of DAX1 repression of SF-1 activated StAR promoter; inhibition, % at 6.8 µM; AID 652010; 370,000 compounds, 1.1% hits; HEK293T StAR-luciferase reporter, SF-1/DAX-1 repression relief;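 active = inhibition above the mean over all tested compounds plus 3 SD, cut at about 3.6% in these data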;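 also: 0% = DAX-1 cells with DMSO and 100% = cells lacking DAX-1 with DMSO; higher inhibition means more luminescence from relief of DAX-1 repression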
hgDAF12 conf – hgDAF-12 agonism, confirmation assay; shares compounds with hgDAF-12 ag; HEK293 GAL4-hgDAF12 luciferase reporter, agonist mode; percent of butyrate response; activation, % at 6.8 µM; 3,300 compounds, 80% hits;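 active = mean activation over triplicate wells above the hit cutoff derived from the earlier primary screen, cut at about 11% in these data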;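 also: 0% = DMSO low control and 100% = 2 mM sodium butyrate high control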
LXR ag 2 – counter-screen for DAF-12 agonists: agonists of human LXR-beta; shares compounds with hgDAF-12 ag; HEK293 Gal4-LXR luciferase reporter, 24 h; activation, % at 6.8 µM; 3,300 tested, under 10 active; AID 743051;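 active = mean activation of the triplicate above a set limit carried over from the primary screen, none filed active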
Target sequence (P55055 whole entry, looked up, the tested form may be a part): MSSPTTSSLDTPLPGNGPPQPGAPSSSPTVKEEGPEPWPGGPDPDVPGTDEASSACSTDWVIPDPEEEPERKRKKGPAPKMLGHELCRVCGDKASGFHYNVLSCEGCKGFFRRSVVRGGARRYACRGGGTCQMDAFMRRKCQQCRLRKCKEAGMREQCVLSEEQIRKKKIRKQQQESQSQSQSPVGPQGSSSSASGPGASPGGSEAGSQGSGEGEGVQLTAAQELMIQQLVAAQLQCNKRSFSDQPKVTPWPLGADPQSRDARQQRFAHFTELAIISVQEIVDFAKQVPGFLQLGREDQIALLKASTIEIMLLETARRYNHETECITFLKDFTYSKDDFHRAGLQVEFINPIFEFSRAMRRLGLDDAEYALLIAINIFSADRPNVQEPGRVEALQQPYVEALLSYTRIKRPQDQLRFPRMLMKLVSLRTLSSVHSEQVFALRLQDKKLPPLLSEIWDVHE
* marks the source's active call; other numbers are inactive results; ? = inconclusive; / = not tested or not shown.

SMILES	hcDAF-12 act	Wnt act	hgDAF-12 ag	esBAF inh	ssDAF-12 act	DAX1 inh	hgDAF12 conf	LXR ag 2
CC(C)c1ccc(OCc2cccc(C(=O)N/N=C/c3cccnc3)c2)cc1	4	15	21*	-41	1	3.9*	18*	1
COc1ccc(OC)c2nc(-c3ccc4c(c3)OCO4)ccc12	6.4*	48*	15*	-6	1	2	18*	1
O=C(N/N=C/c1ccccn1)c1sc2ccccc2c1Cl	0	0	1	30	-1	-1	/	/
O=C(/C=C/c1ccccc1)Nc1cccc(C(=O)NCc2ccccc2)c1	-2	0	2	/	-1	0	/	/
Cn1c(Cc2nc3ccccc3n2C)nc2ccccc21	-1	-3	-1	-3	-1	-1	/	/
O=C(c1cnn(-c2cccc(F)c2)c1)c1ccccc1O	3	37*	15*	/	1	2	16*	1
COc1ccc(NC(=O)N(C)C[C@@H]2Oc3c(NC(=O)NC4CCCCC4)cccc3C(=O)N([C@H](C)CO)C[C@@H]2C)cc1	/	/	/	-2	/	/	/	/
N/C(=N\OC(=O)c1ccc2c(c1)OCO2)c1cccnc1	4	62*	14*	/	1.1*	2	11*	0
C/C(=N/NC(=O)c1cc(C(C)C)[nH]n1)c1cccs1	6.1*	33*	14*	-40	0	3	16*	1
Nc1ccc(N=Nc2ccccc2)c(N)n1	3	13	16*	30	-1	4.1*	13*	0
C/C=C/c1ccc2c(c1)O[C@@H](CN(C)S(=O)(=O)c1ccc(C)cc1)[C@@H](C)CN([C@H](C)CO)S2(=O)=O	/	/	/	2	/	/	/	/
CCn1ncc(C(=O)Nc2cccc(Cl)c2)c1C	5	23	18*	53*	0.9*	3	12*	0
CC(C)C#Cc1ccc2c(c1)O[C@@H](CN(C)C(=O)NC(C)C)[C@H](C)CN([C@@H](C)CO)S2(=O)=O	/	/	/	4	/	/	/	/
O=C(Nc1ccc(Cl)c(Cl)c1)c1ccccc1	2	19	3	/	0	0	/	/
O=C(Nc1ccc(/C=C/c2nc3ccccc3o2)cc1)c1c(F)cccc1F	3	-4	16*	-4	0	0	19*	1
O=C(CSc1cccc[n+]1[O-])Nc1cc2c(cc1Cl)C(=O)c1ccccc1C2=O	5	?	15*	/	1.1*	1	13*	1
O=C(NCCN1CCCCC1)[C@H]1N[C@H]2c3ccc(-c4ccncc4)c(=O)n3C[C@H]2[C@@H]1CO	/	/	/	-6	/	/	/	/
CC(=O)N/C(=C\c1ccccc1)C(=O)OCC(=O)c1ccccc1	0	-2	-1	1	-1	-1	/	/
Cc1ccc(S(=O)(=O)NCC[C@H]2CC[C@H](NC(=O)Nc3ccccc3F)[C@@H](CO)O2)cc1	/	/	/	-1	/	/	/	/
C[C@H](CO)N1C[C@H](C)[C@@H](CN(C)Cc2ccc(C(F)(F)F)cc2)Oc2c(NS(C)(=O)=O)cccc2C1=O	/	/	/	-5	/	/	/	/
CCCN1[C@@H]2c3ccc(-c4ccccc4F)c(=O)n3C[C@@H]2[C@@H](CO)[C@@H]1C(=O)N1CCN(C)CC1	/	/	/	2	/	/	/	/
CCC(=O)Nc1ccc(C(=O)Nc2ccc3c(c2)OCO3)cc1	-2	/	0	26	-1	0	/	/
O=C(Nc1ccc2nc3ccccc3nc2c1)c1ccccc1	4	/	16*	/	1	3	14*	1
Cc1cc(=O)oc2cc(NC(=O)c3ccccc3C(=O)O)ccc12	-2	0	3	-5	-1	0	/	/
CSc1nc2ccc(NC(=O)c3ccco3)cc2s1	4	/	18*	/	-1	2	11*	1
SMILES	hcDAF-12 act	Wnt act	hgDAF-12 ag	esBAF inh	ssDAF-12 act	DAX1 inh	hgDAF12 conf	LXR ag 2
Cc1cc(=O)[nH]c(SCn2nnc3ccccc3c2=O)n1	0	-5	-2	-1	-2	0	/	/
O=C1CCCC(O)=C1N=Nc1ccc2c(c1)OCO2	5.9*	46*	14*	/	-1	0	9	1
CN(C)/C=N/C(=S)Nc1ccc(Cl)cc1	1	23	14*	/	-1	1	11*	0
CS/C(N)=N/N=C/c1cc(C)ccc1O	5	88*	18*	/	0	2	14*	1
Cc1c(C(=O)Nc2cccnc2)oc2ccc(Br)cc12	5	1	14*	60*	1.7*	1	14*	1
CCOc1ccc2nc(NC(=O)CCC(=O)c3cccs3)sc2c1	5	/	13*	/	0	1	15*	1
CC(O)c1nc2cc([N+](=O)[O-])ccc2n1Cc1ccccc1 (stereo unspecified)	-1	0	-1	3	-1	0	/	/
C[C@H]1CN([C@@H](C)CO)S(=O)(=O)c2ccc(-c3ccccc3F)cc2O[C@H]1CN(C)Cc1cncnc1	/	/	/	1	/	/	/	/
CO[C@H]1CN(C)C(=O)c2cc(NC(C)=O)ccc2OC[C@@H](C)N(C(=O)C2CCCCC2)C[C@H]1C	/	/	/	-1	/	/	/	/
C[C@@H]1CN([C@@H](C)CO)C(=O)Cc2cc(NC(=O)CCC(F)(F)F)ccc2O[C@H]1CN(C)Cc1ccc(Cl)c(Cl)c1	/	/	/	7	/	/	/	/
Nc1ccc(CCc2nc3ccccc3o2)cc1	2	/	13*	-5	-1	4	13*	1
O=C(N/N=C/c1cccc(OC(=O)c2ccco2)c1)c1ccc(F)cc1	3	/	17*	/	0	3	13*	0
Clc1ccccc1-c1nnc(-c2ccc3c(c2)OCO3)o1	5.8*	17	19*	5	1	4	15*	1
Cc1occc1C(=O)N/N=C/C(Br)=C/c1ccccc1	5	11	17*	32	0	3	14*	1
CN1C(=O)c2cc(NC(=O)c3ccc(C(F)(F)F)cc3)ccc2OC[C@H]2O[C@H](CC(=O)NC3Cc4ccccc4C3)CC[C@@H]21	/	/	/	-41	/	/	/	/
Nc1c(-c2ccc(Cl)cc2)cnc2c(-c3ccccc3)cnn12	3	36*	14*	25	0	2	12*	1
O=C(C[C@@H]1C=C[C@@H](NC(=O)Cc2cccnc2)[C@H](CO)O1)Nc1ccccc1	/	/	/	6	/	/	/	/
CCOC(=O)c1sc(Nc2nc3c(F)cccc3s2)cc1C	5	/	16*	/	0	0	13*	0
COc1ccc(/C=C/C2=NNC(=O)CC2)cc1	0	-9	14*	/	0	1	7	0
CC(C)(C)C(=O)NC(=S)Nc1cccc(C(=O)O)c1	4	-1	14*	/	-1	4.3*	13*	0

Screening results as filed in PubChem BioAssay.
